Screen size: about 16,000 compounds; about 5,700 (36%) were called active. Inconclusive results (about 24%) are left out. The list shows a part of the results. A number with no mark means an inactive call. Calls follow the shape of the dose curve; as a rule, active = well fitted curve in the direction sought with a large enough effect; inconclusive = small, poorly fitted or top-dose-only effect, or effect the other way; inactive = no such curve, though single readings can be large or run the other way.
The compounds below were run against Cytochrome P450 1A2 (Homo sapiens) (UniProt P05177) (assay: Cytochrome panel assay with activity outcomes). Details: recombinant CYP, pro-luciferin dealkylation, luminescence, p450-cyp1a2; series mostly up to 57.1 µM; activity, negative = inhibition: at the top concentration.
Sequence of Cytochrome P450 1A2 (Homo sapiens) (P05177 whole entry, looked up): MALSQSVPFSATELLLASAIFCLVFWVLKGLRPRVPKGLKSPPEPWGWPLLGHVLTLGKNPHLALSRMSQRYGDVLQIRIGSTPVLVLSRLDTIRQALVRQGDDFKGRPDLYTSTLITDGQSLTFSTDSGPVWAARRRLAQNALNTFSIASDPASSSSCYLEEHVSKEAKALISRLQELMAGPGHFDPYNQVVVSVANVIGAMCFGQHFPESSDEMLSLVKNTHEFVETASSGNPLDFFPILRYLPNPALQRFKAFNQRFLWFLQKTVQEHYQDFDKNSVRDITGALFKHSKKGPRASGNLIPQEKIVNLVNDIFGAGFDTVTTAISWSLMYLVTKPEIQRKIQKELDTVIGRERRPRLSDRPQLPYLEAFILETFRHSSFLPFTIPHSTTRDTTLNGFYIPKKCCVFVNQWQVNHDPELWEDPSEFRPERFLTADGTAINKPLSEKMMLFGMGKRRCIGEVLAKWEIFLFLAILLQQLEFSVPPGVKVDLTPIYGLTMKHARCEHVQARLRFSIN
% is scaled to controls: 0 for no effect and ±100 for the full control effect.

| SMILES | activity, negative = inhibition | AC50 |
| --- | --- | --- |
| CC(=O)OC[C@@H]1O[C@@H](O/N=C2/C[C@@H](O)[C@@H](O)[C@@H]3[C@H]4C(=O)N(c5ccc(F)cc5F)C(=O)[C@@H]4CC[C@H]23)[C@H](OC(C)=O)[C@H](OC(C)=O)[C@@H]1OC(C)=O | -3.19% [at 11.4 µM] |  |
| c1ccc2c(NCCN3CCOCC3)nc(-c3ccoc3)nc2c1 |  | 5.01 µM (active) |
| O=C(c1cnc(N2CCN(c3ncccn3)CC2)c2ccccc12)N1CCN(c2ncccn2)CC1 | -27.3% |  |
| c1ccc(CNc2cc(-c3ccoc3)ncn2)cc1 |  | 25.1 µM (active) |
| CC(C)(C)c1ccc(C(=O)NCCC(=O)NCc2ccco2)cc1 |  | 1.58 µM (active) |
| CCCCCCCCC(=O)NCc1cc(OC)c(O)cc1I |  | 12.6 µM (active) |
| O=C(Nc1cccc(F)c1)Nc1ccccn1 |  | 2 µM (active) |
| O=S(=O)(c1ccccc1)N1CCC2(CCN(Cc3ccccc3)CC2)CC1 | -2.85% |  |
| N#Cc1ccc(CN2CCCC3(CCN(S(=O)(=O)c4ccccc4)CC3)C2)cc1 | -13.6% |  |
| Cc1cc(Cl)ccc1Oc1ncnc2oc(-c3ccccc3)cc12 |  | 3.16 µM (active) |
| Cn1c(=O)c(-c2cc(F)cc(F)c2)nc2cnc(Oc3ccccc3)nc21 |  | 2 µM (active) |
| CN(C)C(=C(C#N)C#N)N1CCN(c2ccc(Cl)c(Cl)c2)CC1 |  | 25.1 µM (active) |
| CC1=N[C@@](C)(COC(=O)[C@]2(C)N[C@](C)(CO)CO2)COC1=O | 6.88% [at 2.29 µM] |  |
| C[C@@H](NCc1cc(Br)cc2[nH]c(=O)c(=O)[nH]c12)P(=O)(O)O | -9.6% |  |
| CCC(=O)c1ccc(OCC(O)CN2CCCCC2)cc1 (stereo unspecified) | 9.96% |  |
| CO[C@@H]1COC(=O)C/C=C\[C@H](C)COC(=O)[C@H](C)NC(=O)C/C=C\[C@H]1C | -3.56% [at 11.4 µM] |  |
| CCN(CC)CCCN(Cc1cc2ccc(C)c(C)c2[nH]c1=O)C(=O)NC1CCCCC1 | -13.6% |  |
| COC(=O)N1CCC2(CCCN(Cc3cc(C(F)(F)F)cc(C(F)(F)F)c3)C2)CC1 | 13.1% |  |
| Cc1nc(NC(=O)c2ccccc2)sc1-c1csc(Nc2ccc(Cl)cc2Cl)n1 | -19.1% |  |
| CCn1ccc(C(=O)NC2=C(C#N)CCC2)n1 |  | 6.31 µM (active) |
| CCOC(=O)C(=Cc1ccc(F)cc1)C(=O)OCC |  | 25.1 µM (active) |
| COCCNC(=O)CSc1nc2cc(OC)c(OC)cc2c(=O)n1Cc1ccco1 | -14.6% |  |
| C(=N\N(c1ccccc1)c1ccccc1)/c1ccc2c(c1)OCO2 |  | 2 µM (active) |
| COc1ccc(-n2c(=O)cnc3cnc(Oc4ccccc4)nc32)cc1 |  | 15.8 µM (active) |

| SMILES | activity, negative = inhibition | AC50 |
| --- | --- | --- |
| Cc1nn(CC(=O)NCc2ccccc2)c(C)c1[N+](=O)[O-] | -4.08% |  |
| Cc1ccc(OCC(O)Cn2c3ccccc3c3ccccc32)cc1 (stereo unspecified) |  | 1.41 µM (active) |
| N[C@@H]1[C@@H]2[C@@H]3C[C@H]4N(CC[C@@]14C(=O)C(=O)O)CC3=CCO[C@@H]2CC(=O)O | -16.1% [at 11.4 µM] |  |
| O=C(COc1ccc2ccccc2c1Br)NNC(=O)Nc1ccccc1 |  | 5.62 µM (active) |
| Cc1cc2c(nc1C)CCCN2CC(O)CN1CCCc2nc(C)c(C)cc21 | -4.54% [at 11.4 µM] |  |
| O=C(O)Cn1ccnc1[N+](=O)[O-] | -3.98% [at 11.4 µM] |  |
| CCOc1c2ccc(C(=O)NCc3ccco3)cc2nn1CC |  | 2.51 µM (active) |
| O=C(c1cc(-c2ccc(Cl)cc2Cl)on1)N1CCN(C(=O)c2ccco2)CC1 |  | 15.8 µM (active) |
| CCOc1ccc(-n2c(SCC(=O)Nc3ccc4c(c3)OCCO4)nc3c(c2=O)SCC3)cc1 | -12.3% |  |
| CN(C)CCNc1nc2c(c(=O)n(C)c(=O)n2C)n1C | -7.73% [at 11.4 µM] |  |
| O=S(=O)(O)c1ccc2cc(N=Nc3cc(S(=O)(=O)O)c4cccnc4c3O)ccc2c1 | -18.8% [at 2.29 µM] |  |
| COc1cccc([C@@H]2Oc3ccc(OC)cc3/C(=N/OC[C@@H](C)[C@H](OCc3ccccc3)C(C)C)[C@@H]2O)c1 | -6.71% [at 11.4 µM] |  |
| COC(=O)C/C=C\[C@@H](C)[C@@H](/C=N\OC[C@@H]1O[C@H](c2ccccc2)C=C[C@@H]1Oc1ccc(OC)cc1)OC | 10.1% [at 11.4 µM] |  |
| Cc1ccccc1OCC(=O)Nc1sc(C(=O)Nc2cccc(C)c2C)c(C)c1C#N | 7.9% |  |
| CC1CCN(C(=O)C2CCN(S(=O)(=O)c3cccc4nonc34)CC2)CC1 | -0.137% |  |
| COC(=O)Cn1nc(-c2ccccc2)n(-c2ccccc2)c1=S |  | 15.8 µM (active) |
| O=C(O)/C=C\C(=O)Nc1ccccn1 | -5.8% [at 11.4 µM] |  |
| Cc1cc2nnc(SCC(=O)OC(C)C)n2c2ccccc12 |  | 14.1 µM (active) |
| COc1ccc(CNc2ncncc2-c2cccc(NS(C)(=O)=O)c2)c(OC)c1 |  | 15.8 µM (active) |
| O=C(/C=C\NCC(=O)c1ccccc1)c1ccccc1 |  | 5.01 µM (active) |
| COc1ccc(C(=O)N2CCCCC2)cc1S(=O)(=O)Nc1ccccc1 | -28% |  |
| COc1ccccc1CNc1ncnc2ccc(-c3cccc(C#N)c3)cc12 |  | 0.251 µM (active) |
| COC(=O)CCSc1cc([N+](=O)[O-])cc2c1c(C1OCCS1)nn2-c1ccccc1 (stereo unspecified) |  | 28.2 µM (active) |
| CC(C)(C)c1nc(SCC(=O)Nc2ccc(N3CCOCC3)cc2)c2ccccc2n1 | -25.2% |  |

| SMILES | activity, negative = inhibition | AC50 |
| --- | --- | --- |
| NCCC(=O)O | -20.8% |  |
| Clc1ccc(SCc2cc(-c3ccccc3)no2)cc1 |  | 6.31 µM (active) |
| C[Si](C)(c1ccc(C(=O)O)cc1)c1ccc(C(=O)O)cc1 | -13% [at 11.4 µM] |  |
| CC(CO)Nc1nc(SCc2ccccc2)nc2sc3c(c12)CCC3 (stereo unspecified) |  | 0.2 µM (active) |
| Cc1ccc(C(=O)Cn2nnc3c(sc4nc5c(c(-c6ccccc6)c43)CCC5)c2=O)cc1 | -16.3% |  |
| CCCCCn1c(CN2CCCCC2C)nc2c1c(=O)n(C)c(=O)n2C (stereo unspecified) | -17% |  |
| CO[C@@H]1COC(=O)[C@H](C)NC(=O)C/C=C\[C@@H](C)[C@@H](NS(=O)(=O)c2ccc(C)cc2)COC(=O)C/C=C\[C@@H]1C | -6.59% [at 11.4 µM] |  |
| Cc1sc2ccccc2[n+]1CCC(=O)O | -3.71% [at 11.4 µM] |  |
| COc1cccc(/C=N/Nc2nc(N3CCCC3)nc(N3CCCC3)n2)c1O |  | 2.51 µM (active) |
| CSc1nc2ccccc2cc1/C=C(\C#N)c1cccc(C)c1 |  | 3.55 µM (active) |
| CCC/C=C(\CCC)C(NC(=O)OCC(C)C)c1ccc(C(=O)OC)cc1 (stereo unspecified) |  | 15.8 µM (active) |
| O=C(COc1ccc([N+](=O)[O-])cc1)NN=C1CCCC1 |  | 12.6 µM (active) |
| COc1cccc(N=Cc2c[nH][nH]c2=O)c1 |  | 1 µM (active) |
| CS(=O)(=O)N1CCC2(CCN(C(=O)Nc3cccc(F)c3)CC2)CC1 | -12.6% |  |
| COc1ccccc1CNC(=O)C1CCN(S(=O)(=O)N2CC(C)CC(C)C2)CC1 (stereo unspecified) | -15.6% |  |
| COc1ccc(-c2nc(-c3cccc(C)c3)nc(N3CCN(C)CC3)c2C#N)cc1 | -22.7% |  |
| COc1ccc(COC(=O)N/N=C2/C[C@@H](O)[C@@H](O)[C@@H]3[C@@H]4C(=O)N(C(C)(C)C)C(=O)[C@H]4CC[C@H]23)cc1 | -10.2% [at 11.4 µM] |  |
| COc1cc2nc(SCc3ccc(Cl)cc3Cl)n(Cc3cccs3)c(=N)c2cc1OC |  | 5.01 µM (active) |
| COC(=O)[C@@]1(Cc2ccc(F)cc2)[C@@H]2C(=CC(=O)[C@H]2CC(=O)C(=O)N(C)C)CN1C(=O)c1ccccc1 | -12.2% |  |
| CCN(CC)Cc1nc2c(c(=O)[nH]1)C1(CCCC1)Cc1ccccc1-2 |  | 5.01 µM (active) |
| CCCCNC(=O)C1CC(=O)N(c2ccc(OC)cc2)C1c1ccc(OC)cc1 (stereo unspecified) | 1.32% |  |
| COC(=O)[C@@]1(Cc2ccccc2)[C@H]2c3cc(C(=O)N(C)C)n(Cc4ccsc4Br)c3C[C@H]2CN1C(=O)c1ccccc1 | -17.5% |  |
| Cc1c(N(C)CS(=O)(=O)O)c(=O)n(-c2ccccc2)n1C | -11.4% [at 25.6 µM] |  |
| CC(=O)N1CCC2(CCCN(c3cccc(-c4ccccc4)c3)C2)CC1 |  | 5.01 µM (active) |

| SMILES | activity, negative = inhibition | AC50 |
| --- | --- | --- |
| CN(C)CC(O)COc1cccc(OCC(O)CN(C)C)c1 (stereo unspecified) | -1.71% |  |
| O=C(N/N=C\c1cccc(O)c1)c1ccncc1 | -15.7% [at 11.4 µM] |  |
| Fc1ccc(Nc2ncncc2-c2ccoc2)cc1 |  | 0.316 µM (active) |
| CN1CCC(=NNC(=O)CSCc2ccccc2)CC1 |  | 14.1 µM (active) |
| O=C1CN=C(Nc2ccccc2)N1Cc1cccs1 |  | 12.6 µM (active) |
| CC(=O)N1CC2(CC2)CC1c1ccccc1 (stereo unspecified) | 14.3% |  |
| O=S(=O)(c1ccccc1)N1N=C(c2cccs2)CC1c1ccc(Br)cc1 (stereo unspecified) | -18.4% |  |
| CC[N+](CC)(CC)CC | 11.2% |  |
| C[N+](C)(N)CCC[N+](C)(C)N | -12% [at 11.4 µM] |  |
| CSC(=N)N | -5.29% |  |
| CSc1ccc(NC(=O)NCCCN2CCN(c3ccccc3F)CC2)cc1 |  | 2.51 µM (active) |
| COc1cccc(N2CCN(C(=S)Nc3cccc(C)c3)CC2)c1 | -14.1% |  |
| CCCCOC(OCCCC)[C@H](O)CSc1ccc2ccccc2c1 | -1.2% [at 11.4 µM] |  |
| O=C(O)NCc1ccccc1 (tested in a mixture with another compound) |  | 3.16 µM (active) |
| CCn1c(=O)[nH]c2cc(Cl)c(Cl)cc21 |  | 0.251 µM (active) |
| FC(F)(F)c1ccc(N2CCN(c3cc(-c4ccccc4)nc4ncnn34)CC2)nc1 |  | 10 µM (active) |
| COc1cccc([C@H]2Oc3ccc(OC)cc3/C(=N\O[C@@H]3O[C@H](COC(C)=O)[C@H](OC(C)=O)[C@H](OC(C)=O)[C@H]3OC(C)=O)[C@@H]2O)c1 | 2.78% [at 11.4 µM] |  |
| O=C(O)CSc1nnc2c3ccccc3c3ccccc3c2n1 |  | 0.0794 µM (active) |
| COc1cccc(Cn2c(=O)c(-c3ccccc3)nc3cnc(N4CCN(C)CC4)nc32)c1 | -20.3% |  |
| N[C@@](CCc1ccccc1)(C(=O)O)c1ccccc1 | -9.59% [at 11.4 µM] |  |
| COc1ccc(-c2csc(N3C(=N)SCC3=O)n2)cc1 |  | 0.631 µM (active) |
| COC(=O)C/C=C\[C@@H](C)[C@@H]1C=C[C@H](OC(C)=O)[C@H](COC(C)=O)O1 | -1.57% [at 11.4 µM] |  |
| O=C(Oc1ccccc1)N1CCC2(CC1)CCN(c1ccccc1)CC2 | -17.5% |  |
| COCCOC(=O)C1=C(C)NC(=O)N(C(C)=O)C1c1ccc(Cl)cc1 (stereo unspecified) | -20.4% |  |
